High-throughput results deposited in PubChem BioAssay by The Scripps Research Institute Molecular Screening Center.
Only some compounds are listed: those with a hit (about 3.4% of all), similar ones and a draw of the others.
MITF inh – inhibitors of human MITF; O75030; AlphaScreen MITF homodimerization, bead proximity signal; inhibition, % at 2.6 µM; actives 0.91% (n = 650,000); AID 1259374; in the data active means inhibition above about 50%;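 further: 0% = vehicle wells with protein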
FBW7 activator – activators of human E3 ligase FBW7. normalized activity (activation), % at 26.1 µM. actives 0.13% (n = 650,000). AID 1259310. AlphaScreen FBW7–phospho-cyclin E peptide binding, activator screen; in the data active means normalized activity above about 1.9%;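 further: purified mutant Fbw7 with reduced substrate affinity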
GPR151 ag – human GPR151 activation; activation, % at 11.2 µM; actives 1% (n = 650,000); AID 1508602; PathHunter beta-arrestin GPR151 cells, luminescence; Q8TDV0; in the data active means activation above about 4.9%;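 further: 0% = median of compound wells and 100% = cells with positive control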
Target sequence (Q8TDV0 whole entry, looked up): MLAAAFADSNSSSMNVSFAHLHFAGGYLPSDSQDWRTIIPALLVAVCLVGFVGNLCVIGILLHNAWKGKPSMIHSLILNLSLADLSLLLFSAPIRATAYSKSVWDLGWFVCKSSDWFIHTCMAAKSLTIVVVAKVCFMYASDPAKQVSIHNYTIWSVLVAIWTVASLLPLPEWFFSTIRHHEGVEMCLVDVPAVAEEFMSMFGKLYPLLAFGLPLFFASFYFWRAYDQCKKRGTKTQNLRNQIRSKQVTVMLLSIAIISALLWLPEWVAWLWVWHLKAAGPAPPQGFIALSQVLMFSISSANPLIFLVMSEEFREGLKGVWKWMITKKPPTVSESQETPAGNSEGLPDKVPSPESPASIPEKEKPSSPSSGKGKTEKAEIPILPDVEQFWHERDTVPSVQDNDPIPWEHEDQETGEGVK
TEAD-YAP inh – TEAD-YAP interaction inhibition | HEK-TIYL cells, TEAD-Gal4/YAP UAS-luciferase luminescence | inhibition, % at 9.12 µM | actives 1.4% (n = 640,000); in the data active means inhibition above about 32%;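 further: 0% = median of test compound wells and 100% = reference inhibitor wells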
An asterisk follows results filed as active; ! = not active in a repeat.

SMILES	MITF inh	FBW7 activator	GPR151 ag	TEAD-YAP inh
CCOC(=O)C(CC)/C(C)=N\NC(=O)c1ccccc1O (configuration not stated)	0.3	-0.9	0.6	59.3*
O=C1NC(=S)N/C1=C/c1ccc(O)c(O)c1	87.3*	-0.2	0.8	17.3
CC(=O)NC1C(OC2CCCCC2)OC(CO)C(O)C1O (configuration not stated)	-1.1	-0.1	0.0	-6.2
COc1ccc(-c2nc(Nc3cc(OC)c(OC)c(OC)c3)nc(OC)n2)cc1	-2.0	-0.1	-0.8	45.3*
COc1ccc(C(=O)N2CCN(C(=O)c3ccccc3OC)CC2)cc1	2.4	-0.4	1.1	-2.9
Ic1ccc(Nc2nc3nonc3nc2N2CCOCC2)cc1	-5.5	-0.1	0.3	4.9
O=C(O)C(=O)/C(=C\c1ccsc1)c1ccc2ccccc2n1	21.8	-0.1	-4.8	45.4*
COCCCNC(=O)/C(C#N)=C/c1cn(Cc2ccc(F)cc2)c2ccccc12	11.5	1.8	1.6	44.5*
COc1cccc(CN2CCc3ccccc3C2)c1	24.9	-0.1	0.7	0.3
O=C(N/N=C/c1ccc([N+](=O)[O-])cc1)C(=O)Nc1cccc(F)c1	-19.6	0.0	-0.7	-23.7
CN1CCC(N(C)CC(O)COCc2ccccc2F)CC1 (configuration not stated)	17.1	0.5	0.1	8.4
Cn1nc(-c2ccc(Cl)cc2)cc1NC(=O)Cn1c2ccccc2c(=O)c2ccccc21	-0.1	0.6	-0.5	-2.5
CN(C)c1ccc(C(=O)/C=C/c2ccccc2)cc1	23.9	0.4	-3.2	-60.5
COC(=O)c1sccc1NC(=S)N1CCCC1	7.3	0.8	1.3	-1.5
CCOc1ccc(CN2CCNC(=O)C2CC(=O)NCc2cnn(C)c2)cc1 (configuration not stated)	9.9	0.0	-0.4	-0.7
CCNc1nc(NCC)nc(Sc2ccc([N+](=O)[O-])cc2[N+](=O)[O-])n1	0.9	0.0	-0.3	50.5*
COc1ccc(-n2nc3c(c2NC(=O)c2cc([N+](=O)[O-])ccc2Cl)CSC3)cc1	12.9	0.3	1.8	61.0*
CCN(CC)CCn1c2ccccc2n2cc(-c3ccc(Br)cc3)nc12	-13.1	3.6*	-1.5	-2.9
O=C(Nc1ccc(O)cc1)c1cc2ccccn2n1	6.4	0.3	-2.9	55.8*
COC(=O)c1c(NC(=S)NN2CCOCC2)sc(C(=O)N(C)C)c1C	-8.6	-0.2	-1.1	-2.4
O=C(Nc1c[nH]c(=O)[nH]c1=O)c1cccc(NC(=O)c2ccco2)c1	-4.3	-0.2	0.1	2.5
O=C(NC1CCCC1)C(c1ccco1)N(Cc1cccs1)C(=O)c1ccco1 (configuration not stated)	8.4	0.1	1.3	-5.4
CCN(CC)c1ccc(/C=N/NC(=O)c2cc(Cl)ccc2O)c(O)c1	0.5	-0.1	-0.9	-5.0
Cn1nc(CC(=O)Nc2ccccc2Br)c2ccccc2c1=O	-3.5	-0.1	-1.1	25.2
Cc1ccc(C(=O)N2CCN3C(=O)[C@@H]4C[C@@H](O)CN4C(=O)[C@H]3C2)cc1F	12.0	-0.1	3.5	13.9
SMILES	MITF inh	FBW7 activator	GPR151 ag	TEAD-YAP inh
Cc1ccc(C(=O)N/N=C(/c2ccc(C)cc2)C23CN4CN(CN(C4)C2)C3)cc1	-10.0	0.1	0.5	-22.9
CCOC(=O)C1=C(C)NC(=O)NC1c1ccc(-c2ccccc2)cc1 (configuration not stated)	-1.1	-0.1	4.9	40.4*
COc1ccccc1NC(=O)Cn1cnc2sc(C(=O)Nc3ccc(C(F)(F)F)cc3)c(C)c2c1=O	6.0	2.2*	-0.1	-6.1
O=C1CCCC2=C1C(c1ccc(O)cc1)Nc1ccccc1N2 (configuration not stated)	4.7	-0.3	-0.3	-13.4
COc1ccc(-c2c(C)nn3c(NCCCN(C)C)cc(C)nc23)cc1	20.2	3.4*	0.5	1.1
CCc1ccc(Nc2nc(-c3ccccn3)cs2)cc1	14.2	-0.5	-3.4	40.4*
O=[N+]([O-])c1cccc(CN2CCN(Cc3cc(Br)ccc3O)CC2)c1	65.3*	0.0	0.4	9.5
Cc1cc(-c2cnc(N3CCCC3)nc2C2CCN(C(=O)c3scnc3C)CC2)on1	-4.3	-0.2	1.1	60.4*
CN(Cc1ccccc1)C(=O)C1CC(c2cccc(Br)c2)=NO1 (configuration not stated)	7.8	-0.1	2.1	-9.7
O=C(NC1(c2ccccc2)CC1)c1cc(COc2ccc3ncccc3c2)on1	-4.9	-0.1	-0.3	58.4*
Cc1ccc2[nH]c3c(c2c1)CCCC3NC(N)=O (configuration not stated)	4.8	0.2	0.4	-2.2
Nc1c2ccccc2nc2ccccc12 (tested in a mixture with another compound)	-2.1	0.2	-0.7	71.0*
Cc1cccc(-n2cc(-c3ccccc3)nc2SCC(=O)NCCc2ccccc2)c1	7.5	0.1	-1.0	2.4
COc1ccccc1CN1C(=O)c2ccccc2C1C(=O)NC1CCCCC1 (configuration not stated)	7.5	0.1	-0.4	-2.4
CN(C)c1ccc(/C=C2\NC(=S)NC2=O)cc1[N+](=O)[O-]	71.4*!	-0.2	0.8	-16.0
OCCC1CCCCN1c1ccnc2c(-c3ccc(F)cc3)cnn12 (configuration not stated)	-24.8	-0.5	0.6	96.8*
O=C(NCCc1ccc(O)cc1)c1csc(Nc2ccc(-n3ccnc3)cc2)n1	24.8	0.1	-2.0	30.6
COC(=O)c1sc2cc([N+](=O)[O-])cc(Sc3ccccc3)c2c1N	-1.4	0.0	0.1	1.1
C=CCNC(=O)c1ccc2c(c1)NC(=O)C(CSCc1ccc(C)cc1)N2 (configuration not stated)	-14.3	0.0	-1.1	2.9
O=[N+]([O-])c1cc(Cl)c(O)c2ncccc12	37.2	-0.2	-1.2	9.5
CC(=O)Nc1ccc(NC(=O)CSc2nnc(-c3ccncc3)n2C)cc1	-7.5	0.2	-0.8	4.3
COc1ccccc1OCCN1CCN(c2ccccc2)CC1	-1.0	-0.1	-0.3	13.9
COc1cccc(C(=O)Nc2ccc3nc(N4CCN(c5ncccn5)CC4)cc(C)c3c2)c1OC	12.2	0.2	2.2	42.9*
CC(C)c1ccc(OCC(=O)Nc2cc(C(=O)N3CCCC3)cn(C)c2=O)cc1	3.3	-0.4	0.7	-2.8
O=C(O)c1ccc(NC2=C/C(=N/S(=O)(=O)c3cccs3)c3ccccc3C2=O)cc1	7.0	-0.4	-2.4	-10.7
SMILES	MITF inh	FBW7 activator	GPR151 ag	TEAD-YAP inh
CCc1cccc(C)c1NC(=O)c1cc2ccccc2oc1=O	4.4	0.0	2.1	-8.0
Cc1cnc(Nc2ccc(N3CCOCC3)cc2)nc1Nc1ccccc1	29.8	0.0	0.7	63.4*
Cc1ccc(NC(=O)CC2c3ccccc3Oc3ccccc32)nc1	15.4	0.3	-0.3	52.2*
CC(C)(C)c1ccccc1OCC(O)CN1CCN(Cc2ccc3c(c2)OCO3)CC1 (configuration not stated)	5.1	0.3	1.8	3.4
COC(=O)c1ccccc1NC(=O)CN(c1ccccc1Cl)S(C)(=O)=O	5.0	-0.1	1.7	-0.9
COc1cc(/C=C2/N=C(c3ccccc3)OC2=O)cc(Br)c1OC(C)=O	-7.7	-0.1	-0.3	12.4
CN(C)c1ccc(/C=N/Nc2cccc3cccnc23)cc1	4.7	0.4	-4.6	37.4*
